# This is a sample that favours compounds with a hit; in the whole collection about 19% have one here.
# SARS PLpro yeast = qHTS of Yeast-based Assay for SARS-CoV PLP; actives 0.19% (n = 330,000); S. cerevisiae expressing SARS-CoV PLpro, growth rescue; Potency, µM (titrated, usually from 32.9 µM), without a hit: at the highest dose activity, positive = growth rescue, usual class: activators; calls by dose curve; further: potency means the concentration at half of the fitted maximal effect; 0% is about no effect; nearly all actives have a fitted effect of over 55% in size
# Pf growth 48h = Primary qHTS for delayed death inhibitors of the malarial parasite plastid, 48 hour incubation. P. falciparum luciferase growth in erythrocytes, 48 h. Potency, µM (highest dose often 28.7 µM), without a hit: at the highest dose activity change, negative = inhibition, actives largely listed as inhibitors. actives 5.9% (n = 310,000); further: potency means the concentration at half of the fitted maximal effect; on the % scale 0 is the no-effect control and ±100 the full control effect
#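 Luciferase-expressing parasites in RBCs, 2% Hct / 0.1% parasitemia final; RPMI 1640 + 0.5% Albumax; 37 C, 5% CO2, one generation; luminescence read-out, lower signal = inhibition.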
# Pf growth 96h = Primary qHTS for delayed death inhibitors of the malarial parasite plastid, 96 hour incubation; AID 504834, 2011; Potency, µM (highest dose often 28.7 µM), without a hit: top-dose activity change, negative = inhibition, actives largely listed as inhibitors; P. falciparum luciferase reporter growth, 96 h; actives 6.9% (n = 320,000); further: potency means the concentration at half of the fitted maximal effect; on the % scale 0 is the no-effect control and ±100 the full control effect
#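 Plates of compound plus infected erythrocytes (2% hematocrit, 0.05% parasitemia final) incubate 96 hours, 37 C, 5% CO2. Detection reagent added; reduced luminescence from the parasites' luciferase reporter flags inhibition.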
# Shiga inhibitor = A qHTS for Small Molecule Inhibitors of Shiga Toxin; Vero cells, Shiga toxin protein synthesis inhibition reporter; inhibition, % at 38.7 µM; actives 9.2% (n = 290,000); AID 2315, 2010; in the data active means inhibition mostly above about 28%, no sharp cut-off; inactive means mostly below about 43%; further: 0% is about no effect
# CHX counter = Cycloheximide Counterscreen for Small Molecule Inhibitors of Shiga Toxin; max response, %; cell reporter, cycloheximide protein synthesis inhibition counterscreen; actives 12% (n = 300,000); in the data active means max response mostly above about 13%, no sharp cut-off; inactive means mostly below about 14%; further: read at 38.3 µM for the half of the compounds with a filed dose; 0% is about no effect
# AMA1 RON2 block = qHTS for Inhibitors of AMA1-RON; Towards Development of Antimalarial Drug Lead: Primary Screen | Plasmodium falciparum AMA1 (3D7) - RON2 peptide interaction | actives 0.2% (n = 360,000) | AlphaScreen AMA1-biotinylated RON2 peptide binding | Potency, µM (top dose mostly 58.2 µM), for the others: at the top dose activity change, negative = inhibition, usual class: inhibitors;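 further: potency means the concentration at half of the fitted maximal effect; 0% = vehicle wells and -100% = peptide control; nearly all actives have a fitted effect of over 45% in size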
#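 AMA1 (3D7) with his tag at 25 nM final met compounds first, then biotinylated RON2 peptide at 25 nM; detection used donor plus acceptor beads, 10 µg/mL apiece, read by AlphaScreen after 30 min at room temperature.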
# Numbers without * were called inactive; ? = inconclusive; . = no result shown; + = active, no number. Unless noted, the call rests on the fitted dose curve; in most records, active means well fitted curve in the direction sought with a large enough effect; inconclusive means small, poorly fitted or top-dose-only effect, or another doubt; inactive means no such curve, though single readings can be large; an effect the other way counts as inactive or inconclusive.
SMILES,SARS PLpro yeast,Pf growth 48h,Pf growth 96h,Shiga inhibitor,CHX counter,AMA1 RON2 block
CCOC(=O)C1CCN(S(=O)(=O)c2ccc3c(c2)N(C(C)=O)CC(C)S3)CC1 (stereo not given),7%,?,-2%,-2,-2,24%
COCCNC(=O)CSc1nnc(NC(=O)C2CC(=O)N(c3ccccc3OC)C2)s1 (stereo not given),.,?,30%,-5,-1,4%
C/C(N)=C(/C#N)C(=O)CSc1nnc(NC(C)C)s1,-4%,120%,?,58*,30*,?
CCOC(=O)C1=C(C)N=c2s/c(=C/c3cccc([N+](=O)[O-])c3O)c(=O)n2C1c1ccc(OC)cc1OC (stereo not given),-6%,?,4.7µM*,.,-4,-15%
O=C(Nc1ccc(Oc2ccccc2)cc1)C1CCCO1 (stereo not given),-5%,12%,21%,190*,31*,5%
COc1cc(OC)cc(-c2c(-c3cccs3)c3cc(-c4cccc5[nH]ccc45)ccc3n2C)c1,-3%,2.3µM*,?,.,.,-10%
Cc1ccc2c(CC(=O)NNC(=O)c3ccccc3)coc2c1,-1%,11%,7%,14,1,63%
CC(=O)c1sc(Nc2nc3cc4c(cc3s2)OCO4)nc1C,0%,102%,?,74*,27,-5%
CCOc1ccc(CN2CCN(Cc3cccc4nonc34)CC2CCO)cc1 (stereo not given),1%,17%,15µM*,-7,-2,1%
CC(=O)Nc1nc(-c2ccc3ccccc3c2)cs1,-1%,336%,438%,87*,38*,1%
Cc1cc(O)c(C(=O)/C=C/c2ccc(Cl)cc2)c(=O)o1,-2%,?,?,50*,32*,58%
Cc1ccc(NS(=O)(=O)c2ccc(-c3cnc(C4CC4)o3)cc2)cc1,-17%,7%,12µM*,8,2,-5%
CCCCn1nnc(NC(=O)c2ccc(-c3ccccc3)cc2)n1,4%,?,70%,+,41*,-4%
COC(=O)c1ccc(S(=O)(=O)N(C2CCCCC2)C2CCCCC2)n1C,-1%,10µM*,?,-4,-1,-11%
O=C(OCc1ccccn1)c1ccc(COc2ccc3ccccc3c2)o1,-1%,82%,220%,66*,45*,21%
O=C(c1cccs1)N1CCN=C1SCc1cccnc1,-3%,6%,66%,19,12,12%
Nc1nnc(-c2ccccc2F)s1,-1%,32%,-7%,86*,21*,5%
C=CCn1c(SCc2ccccc2)nc2scc(-c3ccc(C)o3)c2c1=O,4%,7%,4%,-5,1,-2%
CCCNC(=O)Cn1c(=O)/c(=C/c2ccc(-c3ccc([N+](=O)[O-])cc3)o2)s/c1=C\C(=O)C(C)(C)C,.,.,.,.,.,-6%
CCC(=O)Nc1cccc(-c2csc(-c3ccccc3)n2)c1,-110%,34%,-2%,62*,54*,12%
CC(C)c1ccccc1NC(=S)N1CCN(S(=O)(=O)c2cccs2)CC1,0%,?,5.2µM*,-5,7,-4%
O=C(c1ccc(F)cc1)c1ccc(-c2ccc(F)cc2)nc1,0%,25%,58%,48,14*,-11%
CCOC(=O)C1=C(C)N=C2SCCC(=O)N2C1c1ccc(C(=O)OC)cc1 (stereo not given),-2%,.,.,-3,-3,-7%
O=C(Nc1cccc(Cl)c1N1CCCCC1)c1ccc2c(c1)OCCO2,-3%,?,1%,-14,-3,-5%
CS/C(N)=N/N=C/c1ccc([N+](=O)[O-])cc1,-1%,117%,420%,75*,30*,-1%
CCCN(C(=O)/C=C/c1nc2ccccc2s1)C1CCS(=O)(=O)C1 (stereo not given),1%,?,?,.,.,-21%
O=C(c1ccccc1)N1N=C(c2ccccc2)CC1c1ccccc1 (stereo not given),-1%,.,2.3µM*,13,-3,14%
Cc1cc(NC(=O)CN2C(=O)CC(c3ccco3)Sc3ccccc32)no1 (stereo not given),22%,?,12µM*,3,1,-9%

# Compound activity: PubChem BioAssay, National Center for Advancing Translational Sciences (NCATS)
